Test results from PubChem BioAssay AID2391 (Southern Research Specialized Biocontainment Screening …, 2010).
About 410 (0.13%) of roughly 310,000 compounds were called active. Inconclusive results (about 2%) are left out. The list is a sample of the results. Potency and affinity values are given separately. A number with no mark means an inactive call. The rule behind the calls is not given here.

assay: RSV antiviral activity via CPE protection, HEp-2 cells, primary 10 µM value included (AID 2391); details: RSV-induced CPE inhibition, at 10 µM, stronger effect = higher value

| SMILES | CPE inhibition [%] |
| --- | --- |
| COC(=O)CSc1nnc(CNC(=O)c2ccccc2F)n1-c1ccc(F)cc1 | 1.47 |
| CSc1ccc(NC(=O)N2CCC(C(=O)c3ccc(F)cc3)CC2)cc1 | 8.24 |
| COc1ccc(S(=O)(=O)N2CCN(C(=O)c3ccc4ccccc4n3)CC2)cc1 | 3.49 |
| Cc1cc(C)c(NC(=O)CSc2nnc(CNC(=O)c3ccco3)o2)c(C)c1 | -0.65 |
| COc1ccccc1-c1oc2ccccc2c1C#CCCO | 3.39 |
| Cc1cccc(-c2oc3ccccc3c2C#CCCCCO)c1 | 3.25 |
| COc1cc(C2NC(C(=O)O)Cc3c2[nH]c2ccccc32)cc(OC)c1OC (centres undefined) | 5.99 |
| CC(=O)Nc1nnc(SCC(=O)c2ccc(F)cc2)s1 | 1.4 |
| CCC(=O)Nc1nnc(SCC(=O)c2ccc3c(c2)Cc2ccccc2-3)s1 | 42.4 |
| Cc1c(NC(=S)Nc2ccc(Cl)cc2)c(=O)n(-c2ccccc2)n1C | 2.83 |
| Cc1c(Cl)cccc1NC(=S)NCCN1CCOCC1 | 1.32 |
| COc1ccc(C(=O)COc2ccc3c(C)cc(=O)oc3c2)cc1 | 1.42 |
| Cc1ccc(-c2nnc3c4ccccc4c(C)nn23)cc1S(=O)(=O)N1CCN(CCO)CC1 | 8.23 |
| COc1ccc(-c2nnc3c4ccccc4c(C)nn23)cc1S(=O)(=O)N1CCN(CCO)CC1 | -0.91 |
| Cc1nn2c(-c3ccc(S(=O)(=O)N4CCN(C)CC4)o3)nnc2c2ccccc12 | -1.89 |
| Cc1ccc(-c2nnc3c4ccccc4c(C)nn23)cc1S(=O)(=O)N1CCN(C)CC1 | 0.37 |
| Cc1cc(NC(=O)CCC(=O)N(Cc2ccco2)C2(C(=O)NC3CCCC3)CCCCC2C)no1 (centres undefined) | 2.17 |
| O=C(c1ccc(F)cc1)N1C2CCC1CC(O)(c1ccc(F)cc1)C2 (centres undefined) | 0.65 |
| COc1ccc(S(=O)(=O)N2CCCCC2)cc1C(=O)N1CCCCCC1 | 1.11 |
| CC1Cc2ccccc2N1C(=O)COC(=O)c1ccc(Br)o1 (centres undefined) | -0.89 |

| SMILES | CPE inhibition [%] |
| --- | --- |
| Cc1ccc(NC(=S)N2CCC(O)CC2)c(C)c1 | 3.11 |
| Cc1cccc(C)c1NC(=O)CN(C)CC(=O)c1c(N)n(Cc2ccccc2)c(=O)n(C)c1=O | 0.19 |
| Cc1ccc2nc(C)cc(C(=O)OCC(=O)Nc3c(C)n(C)n(-c4ccccc4)c3=O)c2c1 | 2.74 |
| Cc1c(NC(=O)COC(=O)c2cc(-c3cccc4ccccc34)nc3ccccc23)c(=O)n(-c2ccccc2)n1C | 1.88 |
| COc1ccc(/C=N/NC(=O)Cc2ccc(Cl)cc2)cc1OC | 1.07 |
| COc1ccc(NC2=C(NC(C)=O)C(=O)c3ccccc3C2=O)cc1 | -0.06 |
| CN(C)c1ccc(NC2=C(Cl)C(=O)c3ccccc3C2=O)cc1 | -2.87 |
| CCC1=NN2C(=N)/C(=C\c3cccn3-c3ccc(C)cc3C)C(=O)N=C2S1 | 16.1 |
| CCC1=NN2C(=N)/C(=C\c3cccn3-c3ccc(C)c(C)c3)C(=O)N=C2S1 | 15.3 |
| c1ccc(-n2cc(CN3CCCC3)c(-c3ccc4c(c3)OCO4)n2)cc1 | 5.52 |
| Cc1ccc(NC(=O)c2sc(N)nc2-c2ccc([N+](=O)[O-])cc2)cc1C | -0.73 |
| Cc1ccccc1C(=O)NC(C)C(c1cccs1)N1CCOCC1 (centres undefined) | -0.28 |
| Cc1nn(-c2ccccc2)c2nc(N)c(C#N)c(-c3ccc(O)c(O)c3)c12 | 39.2 |
| Cc1nn(-c2ccc(F)cc2)c2nc(N)c(C#N)c(-c3ccc(O)c(O)c3)c12 | 0.04 |
| Cc1ccc(C)c2c1cc(C)c1nnc(SCC(=O)NCc3ccc4c(c3)OCO4)n12 | 2.14 |
| CCOC(=O)/C(C#N)=C/c1c(N2CCN(c3ccc(OC)cc3)CC2)nc2c(C)cccn2c1=O | 7.79 |
| Cc1ccc(N2CC(O)Cn3c2nc2c3c(=O)n(C)c(=O)n2C)cc1 (centres undefined) | 0.84 |
| Cc1csc(NC(=O)CSc2nnc(C)c(=O)n2N)n1 | -0.18 |
| NNC(=O)c1[nH]c(-c2ccccc2)cc1-c1ccccc1 | 0.95 |
| O=C1c2ccccc2C(Nc2ccc3c(c2)OCO3)N1Cc1ccc2c(c1)OCO2 (centres undefined) | 13.8 |

| SMILES | CPE inhibition [%] |
| --- | --- |
| O=C1c2ccccc2C(Nc2ccccc2)N1Cc1ccc2c(c1)OCO2 (centres undefined) | 8.65 |
| C/C=C/C(=O)Nc1nnc(-c2ccccc2C)s1 | 0.32 |
| CCOc1cccc(C(=O)Nc2ccccc2C(=O)N2CCN(C)CC2)c1 | -0.42 |
| CC(CC(=O)Nc1nccs1)c1ccccc1 (centres undefined) | -0.09 |
| O=C(c1cccc(S(=O)(=O)N2CCc3ccccc32)c1)N1CCc2ccccc2C1 | 7.22 |
| COc1cc2c(cc1OC)CN(C(=O)c1cccc(S(=O)(=O)N(C)C)c1)CC2 | 1.79 |
| O=C(C1CC(=O)N(c2ccc(F)cc2)C1)N1CCOCC1 (centres undefined) | 3.24 |
| Cn1c(O)c(/C=C2\C=Nc3ccccc32)sc1=Nc1ccc(C(=O)O)cc1 | 1.42 |
| C/C(=N\NC(=O)c1ccc(NS(=O)(=O)c2cccs2)cc1)c1ccncc1 | 3.91 |
| C/C(=N\NC(=O)c1ccc(NS(=O)(=O)c2cccs2)cc1)c1ccccc1 | -0.3 |
| CC(C)=CCCC(C)CN1CCC(n2nccc2NC(=O)c2ccc3c(c2)OCO3)CC1 (centres undefined) | -0.22 |
| N#Cc1ccccc1Cn1c(=O)n(Cc2ccc(C(=O)NCc3ccco3)cc2)c(=O)c2ccccc21 | 2.54 |
| COCCCNC(=O)c1ccc(Cn2c(=O)c3ccccc3n(Cc3cc(C)ccc3C)c2=O)cc1 | 1.91 |
| O=C(NCc1ccco1)c1ccc(Cn2c(=O)c3ccccc3n(Cc3cccc(F)c3)c2=O)cc1 | 4.05 |
| N#Cc1ccccc1Cn1c(=O)n(Cc2ccc(C(=O)NCc3ccco3)cc2)c(=O)c2sccc21 | 2.1 |
| COCCCNC(=O)c1ccc(Cn2c(=O)c3ccccc3n(Cc3ccccc3C)c2=O)cc1 | 1.4 |
| O=C(NCc1ccco1)c1ccc(Cn2c(=O)c3ccccc3n(Cc3cccc(Cl)c3)c2=O)cc1 | 18.6 |
| O=C(NCc1ccco1)c1ccc2c(=O)n(-c3ccccc3)c(=O)n(Cc3cccc(F)c3)c2c1 | 0.67 |
| O=C(CCCn1c(=O)c2sccc2n(Cc2ccc(F)cc2)c1=O)NCc1ccco1 | -0.44 |
